Experimental data reported in ChEMBL document CHEMBL1961873, “Compounds: GSK PKIS; Assays: Nanosyn kinase panel” (2012).

Experiments:
[1] = biological target: T1, Aurora kinase A (Homo sapiens) (UniProt O14965); conditions: at 1 µM;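 further: values are mean percent inhibition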
T1 sequence (whole entry): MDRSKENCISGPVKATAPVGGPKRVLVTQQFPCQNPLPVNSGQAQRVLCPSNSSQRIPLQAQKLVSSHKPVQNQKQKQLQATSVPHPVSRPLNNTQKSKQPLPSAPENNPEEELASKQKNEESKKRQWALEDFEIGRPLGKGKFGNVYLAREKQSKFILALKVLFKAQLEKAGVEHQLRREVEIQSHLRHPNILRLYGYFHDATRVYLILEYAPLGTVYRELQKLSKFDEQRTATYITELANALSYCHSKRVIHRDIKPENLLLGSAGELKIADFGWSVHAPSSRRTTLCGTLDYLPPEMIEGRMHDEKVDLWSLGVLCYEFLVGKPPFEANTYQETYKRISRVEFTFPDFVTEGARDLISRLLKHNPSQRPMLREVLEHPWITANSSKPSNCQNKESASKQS

[2] = biological target: Aurora kinase B (Homo sapiens) (UniProt Q96GD4); conditions: at 0.1 µM
Aurora kinase B (Homo sapiens), sequence (Q96GD4 whole entry): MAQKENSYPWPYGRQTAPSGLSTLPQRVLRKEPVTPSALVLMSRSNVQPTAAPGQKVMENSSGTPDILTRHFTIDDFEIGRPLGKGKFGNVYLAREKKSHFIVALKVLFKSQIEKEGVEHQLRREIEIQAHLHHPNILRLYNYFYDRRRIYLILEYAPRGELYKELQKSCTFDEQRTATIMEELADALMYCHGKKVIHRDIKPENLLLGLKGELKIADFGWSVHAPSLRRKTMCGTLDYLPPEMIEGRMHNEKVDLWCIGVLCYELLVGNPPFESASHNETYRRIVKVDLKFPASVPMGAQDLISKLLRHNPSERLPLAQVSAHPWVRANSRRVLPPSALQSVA

[3] = biological target: Aurora kinase B (Homo sapiens) (UniProt Q96GD4); conditions: at 1 µM
[4] = biological target: T2, Aurora kinase C (Homo sapiens) (UniProt Q9UQB9); conditions: at 0.1 µM
T2 sequence (whole entry): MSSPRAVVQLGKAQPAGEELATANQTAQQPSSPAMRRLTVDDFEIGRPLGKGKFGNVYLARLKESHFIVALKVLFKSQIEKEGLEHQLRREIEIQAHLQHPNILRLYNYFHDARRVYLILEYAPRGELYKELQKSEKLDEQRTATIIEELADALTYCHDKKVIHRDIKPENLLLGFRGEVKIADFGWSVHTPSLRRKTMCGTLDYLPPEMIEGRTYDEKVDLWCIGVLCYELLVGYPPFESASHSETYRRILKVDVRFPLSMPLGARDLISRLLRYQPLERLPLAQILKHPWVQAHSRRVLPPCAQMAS

[5] = biological target: T2, Aurora kinase C (Homo sapiens); conditions: at 1 µM
[6] = biological target: Serine/threonine-protein kinase 10 (Homo sapiens) (UniProt O94804); conditions: at 0.1 µM
Serine/threonine-protein kinase 10 (Homo sapiens), sequence (O94804 whole entry, looked up): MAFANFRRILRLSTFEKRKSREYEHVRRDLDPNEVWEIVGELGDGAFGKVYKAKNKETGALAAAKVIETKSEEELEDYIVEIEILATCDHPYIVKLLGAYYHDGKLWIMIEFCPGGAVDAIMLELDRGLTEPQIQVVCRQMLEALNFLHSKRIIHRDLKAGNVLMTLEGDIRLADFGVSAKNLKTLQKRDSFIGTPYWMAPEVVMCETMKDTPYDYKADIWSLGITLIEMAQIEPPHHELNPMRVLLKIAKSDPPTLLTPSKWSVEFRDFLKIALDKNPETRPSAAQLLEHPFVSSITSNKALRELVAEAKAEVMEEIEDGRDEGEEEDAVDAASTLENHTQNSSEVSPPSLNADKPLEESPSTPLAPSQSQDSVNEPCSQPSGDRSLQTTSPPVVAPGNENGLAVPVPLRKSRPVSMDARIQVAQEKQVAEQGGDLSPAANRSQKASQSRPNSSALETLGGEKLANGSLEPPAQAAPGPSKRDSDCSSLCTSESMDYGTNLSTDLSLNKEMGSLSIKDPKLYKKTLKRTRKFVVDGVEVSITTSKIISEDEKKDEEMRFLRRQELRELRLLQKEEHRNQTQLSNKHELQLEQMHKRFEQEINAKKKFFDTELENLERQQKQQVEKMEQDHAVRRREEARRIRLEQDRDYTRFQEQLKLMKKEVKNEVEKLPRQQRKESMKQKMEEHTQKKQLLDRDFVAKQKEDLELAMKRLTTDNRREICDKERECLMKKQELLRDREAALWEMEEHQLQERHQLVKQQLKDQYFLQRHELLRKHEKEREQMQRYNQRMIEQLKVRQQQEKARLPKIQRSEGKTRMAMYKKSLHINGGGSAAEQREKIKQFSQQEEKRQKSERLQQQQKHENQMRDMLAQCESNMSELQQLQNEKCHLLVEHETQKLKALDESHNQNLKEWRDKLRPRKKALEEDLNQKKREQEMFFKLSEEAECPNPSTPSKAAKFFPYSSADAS

[7] = biological target: Serine/threonine-protein kinase 10 (Homo sapiens) (UniProt O94804); conditions: at 1 µM
[8] = biological target: T3, Mitogen-activated protein kinase kinase kinase kinase 2 (Homo sapiens) (UniProt Q12851); conditions: at 0.1 µM
T3 sequence (whole entry): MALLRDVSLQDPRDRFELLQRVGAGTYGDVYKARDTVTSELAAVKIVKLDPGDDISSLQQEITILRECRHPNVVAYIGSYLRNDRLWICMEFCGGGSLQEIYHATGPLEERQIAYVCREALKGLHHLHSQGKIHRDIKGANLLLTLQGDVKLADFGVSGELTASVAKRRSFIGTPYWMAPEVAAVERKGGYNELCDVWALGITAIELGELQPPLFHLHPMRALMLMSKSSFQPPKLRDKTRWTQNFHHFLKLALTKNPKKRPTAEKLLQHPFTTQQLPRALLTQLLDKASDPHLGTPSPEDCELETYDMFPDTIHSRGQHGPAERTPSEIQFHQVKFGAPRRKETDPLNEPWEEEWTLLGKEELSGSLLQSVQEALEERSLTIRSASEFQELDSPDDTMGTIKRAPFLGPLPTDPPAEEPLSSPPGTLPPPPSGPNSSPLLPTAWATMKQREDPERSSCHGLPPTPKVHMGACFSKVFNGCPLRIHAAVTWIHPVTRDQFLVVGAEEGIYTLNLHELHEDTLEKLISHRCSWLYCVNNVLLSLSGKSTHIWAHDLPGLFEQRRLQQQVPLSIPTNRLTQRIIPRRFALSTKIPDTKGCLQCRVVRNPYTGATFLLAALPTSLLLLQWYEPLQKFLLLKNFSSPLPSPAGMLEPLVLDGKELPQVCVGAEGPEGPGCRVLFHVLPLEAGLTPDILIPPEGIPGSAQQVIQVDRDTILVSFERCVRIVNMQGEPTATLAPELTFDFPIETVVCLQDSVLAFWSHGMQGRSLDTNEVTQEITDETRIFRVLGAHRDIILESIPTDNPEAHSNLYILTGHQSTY

[9] = biological target: T3, Mitogen-activated protein kinase kinase kinase kinase 2 (Homo sapiens); conditions: at 1 µM
[10] = biological target: Mitogen-activated protein kinase kinase kinase kinase 4 (Homo sapiens) (UniProt O95819); conditions: at 0.1 µM
Mitogen-activated protein kinase kinase kinase kinase 4 (Homo sapiens), sequence (O95819 2-1239 limits assumed): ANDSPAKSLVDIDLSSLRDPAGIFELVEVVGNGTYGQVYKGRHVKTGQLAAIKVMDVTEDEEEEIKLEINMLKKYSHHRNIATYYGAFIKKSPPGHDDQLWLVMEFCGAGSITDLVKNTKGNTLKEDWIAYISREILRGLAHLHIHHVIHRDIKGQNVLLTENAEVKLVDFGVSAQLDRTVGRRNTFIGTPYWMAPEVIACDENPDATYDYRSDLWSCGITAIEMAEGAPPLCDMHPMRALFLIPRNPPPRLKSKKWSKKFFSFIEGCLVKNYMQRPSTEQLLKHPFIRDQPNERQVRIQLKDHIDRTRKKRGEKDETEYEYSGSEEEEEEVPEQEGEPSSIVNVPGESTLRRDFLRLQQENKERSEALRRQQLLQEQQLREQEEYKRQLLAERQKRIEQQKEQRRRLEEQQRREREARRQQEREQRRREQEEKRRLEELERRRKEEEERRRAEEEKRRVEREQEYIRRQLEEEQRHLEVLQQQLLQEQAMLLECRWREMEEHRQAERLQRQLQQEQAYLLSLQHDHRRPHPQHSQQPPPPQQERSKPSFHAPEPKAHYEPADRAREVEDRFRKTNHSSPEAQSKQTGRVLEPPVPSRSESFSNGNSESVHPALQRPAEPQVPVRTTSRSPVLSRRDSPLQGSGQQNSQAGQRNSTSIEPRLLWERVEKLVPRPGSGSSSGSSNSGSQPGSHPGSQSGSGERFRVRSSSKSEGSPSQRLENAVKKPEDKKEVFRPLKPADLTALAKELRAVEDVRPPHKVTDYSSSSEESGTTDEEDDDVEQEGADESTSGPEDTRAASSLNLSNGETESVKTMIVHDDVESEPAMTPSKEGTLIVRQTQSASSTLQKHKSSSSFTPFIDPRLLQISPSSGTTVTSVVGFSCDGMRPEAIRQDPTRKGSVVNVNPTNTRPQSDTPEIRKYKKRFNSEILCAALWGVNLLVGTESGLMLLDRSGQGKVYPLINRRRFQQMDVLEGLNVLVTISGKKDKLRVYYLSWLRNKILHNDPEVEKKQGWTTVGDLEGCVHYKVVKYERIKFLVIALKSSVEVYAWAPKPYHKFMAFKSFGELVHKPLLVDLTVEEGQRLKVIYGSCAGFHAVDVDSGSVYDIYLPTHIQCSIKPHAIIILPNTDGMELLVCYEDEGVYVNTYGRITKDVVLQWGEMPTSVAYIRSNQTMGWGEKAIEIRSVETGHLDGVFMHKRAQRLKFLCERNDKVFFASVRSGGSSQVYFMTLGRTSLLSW

[11] = biological target: Mitogen-activated protein kinase kinase kinase kinase 4 (Homo sapiens) (UniProt O95819); conditions: at 1 µM
[12] = biological target: Dual specificity mitogen-activated protein kinase kinase 1 (Homo sapiens) (UniProt Q02750); conditions: at 0.1 µM
Dual specificity mitogen-activated protein kinase kinase 1 (Homo sapiens), sequence (Q02750 whole entry): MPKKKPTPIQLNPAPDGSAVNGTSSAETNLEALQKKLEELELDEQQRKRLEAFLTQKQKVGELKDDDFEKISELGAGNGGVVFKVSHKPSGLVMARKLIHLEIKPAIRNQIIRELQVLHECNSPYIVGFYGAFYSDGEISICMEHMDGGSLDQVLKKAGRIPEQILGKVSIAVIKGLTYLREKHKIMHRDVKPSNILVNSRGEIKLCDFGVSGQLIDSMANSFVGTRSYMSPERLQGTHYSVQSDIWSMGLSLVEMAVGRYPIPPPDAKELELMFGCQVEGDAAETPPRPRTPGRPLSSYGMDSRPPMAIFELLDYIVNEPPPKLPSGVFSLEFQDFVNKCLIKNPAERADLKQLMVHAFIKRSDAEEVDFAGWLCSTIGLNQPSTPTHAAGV

[13] = biological target: Dual specificity mitogen-activated protein kinase kinase 1 (Homo sapiens) (UniProt Q02750); conditions: at 1 µM
[14] = biological target: Misshapen-like kinase 1 (Homo sapiens) (UniProt Q8N4C8); conditions: at 0.1 µM
Misshapen-like kinase 1 (Homo sapiens), sequence (Q8N4C8 whole entry, looked up): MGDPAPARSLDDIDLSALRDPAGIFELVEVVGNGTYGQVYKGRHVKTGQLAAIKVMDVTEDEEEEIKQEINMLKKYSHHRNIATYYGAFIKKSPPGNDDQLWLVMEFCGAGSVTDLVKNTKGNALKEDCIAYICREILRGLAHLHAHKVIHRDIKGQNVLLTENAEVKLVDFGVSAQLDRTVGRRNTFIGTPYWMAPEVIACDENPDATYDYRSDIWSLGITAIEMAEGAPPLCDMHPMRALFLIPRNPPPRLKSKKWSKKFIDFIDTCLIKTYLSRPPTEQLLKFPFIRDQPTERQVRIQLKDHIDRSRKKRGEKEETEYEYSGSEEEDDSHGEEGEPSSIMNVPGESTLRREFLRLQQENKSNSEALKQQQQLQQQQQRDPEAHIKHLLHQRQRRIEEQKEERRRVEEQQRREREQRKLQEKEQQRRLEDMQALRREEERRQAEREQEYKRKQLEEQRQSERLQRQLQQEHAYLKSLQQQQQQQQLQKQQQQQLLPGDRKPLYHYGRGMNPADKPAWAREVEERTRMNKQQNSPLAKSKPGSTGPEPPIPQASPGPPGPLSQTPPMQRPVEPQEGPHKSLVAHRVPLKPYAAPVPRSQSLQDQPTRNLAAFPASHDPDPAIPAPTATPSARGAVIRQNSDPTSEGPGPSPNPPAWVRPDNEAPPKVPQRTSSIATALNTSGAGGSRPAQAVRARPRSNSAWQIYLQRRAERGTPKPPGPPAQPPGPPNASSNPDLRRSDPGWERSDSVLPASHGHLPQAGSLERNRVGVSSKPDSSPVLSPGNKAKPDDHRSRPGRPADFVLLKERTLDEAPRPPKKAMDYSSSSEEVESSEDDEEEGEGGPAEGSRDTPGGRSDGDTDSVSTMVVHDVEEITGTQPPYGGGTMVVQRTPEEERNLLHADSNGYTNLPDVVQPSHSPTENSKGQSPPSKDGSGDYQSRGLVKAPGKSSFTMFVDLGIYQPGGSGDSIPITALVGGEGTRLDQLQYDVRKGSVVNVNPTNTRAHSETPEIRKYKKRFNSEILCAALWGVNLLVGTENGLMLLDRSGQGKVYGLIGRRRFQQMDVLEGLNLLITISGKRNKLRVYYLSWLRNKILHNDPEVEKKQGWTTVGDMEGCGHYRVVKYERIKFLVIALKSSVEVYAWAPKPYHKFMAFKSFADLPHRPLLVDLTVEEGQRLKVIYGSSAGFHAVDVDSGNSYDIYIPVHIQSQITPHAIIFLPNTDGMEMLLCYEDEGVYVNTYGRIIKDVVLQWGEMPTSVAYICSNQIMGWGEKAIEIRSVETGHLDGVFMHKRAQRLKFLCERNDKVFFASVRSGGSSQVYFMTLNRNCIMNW

[15] = biological target: Misshapen-like kinase 1 (Homo sapiens) (UniProt Q8N4C8); conditions: at 1 µM
[16] = biological target: T4, Serine/threonine-protein kinase 4 (Homo sapiens) (UniProt Q13043); conditions: at 0.1 µM
T4 sequence (whole entry): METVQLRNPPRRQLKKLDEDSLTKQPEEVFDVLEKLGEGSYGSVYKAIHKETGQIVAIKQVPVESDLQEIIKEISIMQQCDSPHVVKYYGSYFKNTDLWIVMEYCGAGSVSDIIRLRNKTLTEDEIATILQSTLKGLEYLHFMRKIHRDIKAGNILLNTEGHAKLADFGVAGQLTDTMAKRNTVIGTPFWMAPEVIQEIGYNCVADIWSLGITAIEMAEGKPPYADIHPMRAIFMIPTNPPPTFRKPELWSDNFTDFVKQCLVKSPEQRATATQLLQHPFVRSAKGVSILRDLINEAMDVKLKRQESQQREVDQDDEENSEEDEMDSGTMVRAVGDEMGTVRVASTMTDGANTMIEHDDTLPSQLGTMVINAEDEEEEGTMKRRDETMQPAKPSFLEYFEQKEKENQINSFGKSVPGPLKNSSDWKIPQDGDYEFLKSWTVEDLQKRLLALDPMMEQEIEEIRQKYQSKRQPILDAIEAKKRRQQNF

[17] = biological target: T4, Serine/threonine-protein kinase 4 (Homo sapiens); conditions: at 1 µM
[18] = biological target: T5, Serine/threonine-protein kinase 3 (Homo sapiens) (UniProt Q13188); conditions: at 0.1 µM
T5 sequence (whole entry): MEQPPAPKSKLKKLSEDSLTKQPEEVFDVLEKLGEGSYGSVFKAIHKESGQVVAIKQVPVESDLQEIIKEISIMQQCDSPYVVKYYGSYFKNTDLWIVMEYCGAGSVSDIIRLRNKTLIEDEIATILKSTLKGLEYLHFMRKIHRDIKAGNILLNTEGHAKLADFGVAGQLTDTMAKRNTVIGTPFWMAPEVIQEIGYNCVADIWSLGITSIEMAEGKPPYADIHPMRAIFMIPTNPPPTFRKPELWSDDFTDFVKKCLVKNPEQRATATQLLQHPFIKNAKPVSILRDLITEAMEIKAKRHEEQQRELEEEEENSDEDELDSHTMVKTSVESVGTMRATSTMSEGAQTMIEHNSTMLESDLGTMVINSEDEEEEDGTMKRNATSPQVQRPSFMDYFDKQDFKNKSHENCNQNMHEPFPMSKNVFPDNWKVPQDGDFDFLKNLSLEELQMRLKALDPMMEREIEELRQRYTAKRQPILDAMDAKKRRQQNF

[19] = biological target: T5, Serine/threonine-protein kinase 3 (Homo sapiens); conditions: at 1 µM
[20] = biological target: Serine/threonine-protein kinase 26 (Homo sapiens) (UniProt Q9P289); conditions: at 0.1 µM
Serine/threonine-protein kinase 26 (Homo sapiens), sequence (Q9P289 2-416 limits assumed): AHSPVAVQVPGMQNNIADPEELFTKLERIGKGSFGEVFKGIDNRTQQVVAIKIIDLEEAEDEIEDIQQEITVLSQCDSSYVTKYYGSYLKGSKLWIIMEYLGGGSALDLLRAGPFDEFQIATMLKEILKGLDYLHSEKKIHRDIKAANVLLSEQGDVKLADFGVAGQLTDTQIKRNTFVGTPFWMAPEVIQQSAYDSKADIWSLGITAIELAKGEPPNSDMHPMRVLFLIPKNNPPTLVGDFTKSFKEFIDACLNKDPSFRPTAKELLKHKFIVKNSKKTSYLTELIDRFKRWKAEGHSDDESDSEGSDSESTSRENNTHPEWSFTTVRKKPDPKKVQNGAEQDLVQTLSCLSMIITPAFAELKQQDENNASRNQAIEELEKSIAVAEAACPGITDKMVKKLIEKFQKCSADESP

SMILES | inhibition [1] [%] | inhibition [2] [%] | inhibition [3] [%] | inhibition [4] [%] | inhibition [5] [%] | inhibition [6] [%] | inhibition [7] [%] | inhibition [8] [%] | inhibition [9] [%] | inhibition [10] [%] | inhibition [11] [%] | inhibition [12] [%] | inhibition [13] [%] | inhibition [14] [%] | inhibition [15] [%] | inhibition [16] [%] | inhibition [17] [%] | inhibition [18] [%] | inhibition [19] [%] | inhibition [20] [%]
OCCCNc1nccc(-c2c(-c3ccc(F)cc3)nn3cc(C(F)(F)F)ccc23)n1 | 7.6 | 3.85 | 9.08 | 0.36 | 2.19 | 6.36 | 8.12 | 0.6 | 3.51 | 5.34 | 21.4 | 1.92 | 7.22 | 5.07 | 13.3 | 3.31 | 5.88 | 4.28 | 2.96 | 0.48
COc1cc(N2CCN(C(C)C)CC2)ccc1Nc1nc(Nc2cccc3ncccc23)c2cc[nH]c2n1 | 4.47 | 0.66 | 4.9 | 0.27 | -0.31 | 1.54 | 0.74 | 2.02 | 2.89 | 1.88 | 8.08 | -1.29 | 0.07 | 0.56 | 6.73 | -1.1 | 0.07 | 0.03 | 0.57 | -0.29
CNC(=O)c1sc(-n2cnc3cc(OC)c(OC)cc32)cc1OCc1ccccc1C(F)(F)F | 4.37 | 6.28 | 16.6 | 5.07 | 20.8 | 10.4 | 31.6 | 3.26 | 7.14 | 8.53 | 12.2 | 3.14 | 3.6 | 9.53 | 12.2 | 2.47 | 3.85 | 5.34 | 7.16 | -0.27
CS(=O)(=O)CCNCc1ccoc1-c1ccc2ncnc(Nc3ccc(OCc4ccccc4)cc3)c2c1 | 5.63 | 0.11 | 8.33 | 3.25 | 9.46 | -0.07 | 3.99 | 1.72 | 1.42 | 0.34 | 4.29 | 1.46 | 2.49 | 1.28 | 2.65 | 1.95 | 2.79 | 2.37 | 3.29 | -1.84
